# PubChem BioAssay AID485297 (National Center for Advancing Translational Sciences (NCATS), 2010)
# Hit rate of the full screen: of about 320,000 compounds, about 9,100 (2.8%) were called active. Roughly 3% stayed inconclusive and do not appear here. For the sample, actives were picked, then their nearest neighbours and some compounds at random. Unmarked numbers belong to inactive results. Calls come from the whole dose curve; as a rule, active = well fitted activation curve with a large enough effect; inconclusive = small, poorly fitted or top-dose-only effect; inactive = no such curve, though single readings can be large or run the other way.
# Test: qHTS Assay for Rab9 Promoter Activators; note: nearly all actives have a fitted effect of over 60% in size; for activation, negative = inhibition: % of control where 0% means no effect
# Settings: Huh7 Rab9 promoter-luciferase reporter, luminescence, 24 h; series mostly up to 9.22 µM; activation, negative = inhibition: at the top concentration
# Procedure, shortened: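 Using Huh7 cells stably transfected with Rab9 promoter–luciferase, compounds were incubated 24 h at 37 °C, 5% CO2; luciferase luminescence was read 10 min after reagent addition.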
# Potency is the fitted concentration of half-maximal effect.
Compound,"activation, negative = inhibition [%]",Potency
CCN(CC(=O)Nc1ccc(NC(C)=O)cc1)C(=O)CSC(=S)N1CCCC1,-2.35,–
O=C(/C=C\c1ccc2c(c1)OCO2)NC1(C(=O)Nc2ccc3c(c2)OCCO3)CCCCC1,0.644,–
O=C(Nc1cccnc1)c1noc2c1CCCCC2,–,1580 nM (active)
Oc1ccccc1-c1cc(-c2ccc(Cl)cc2)n[nH]1,–,2510 nM (active)
CN(Cc1ccccc1)C(=O)COc1ccccc1,–,2240 nM (active)
Cc1cc(C)c2nc(SCC(=O)N(C)C3CCS(=O)(=O)C3)cc(C)c2c1 (stereo not drawn),-3.36,–
O=C(NC1CCCCCC1)C1CCN(C(=O)c2ccc(Cl)cc2)CC1,-5.39,–
Cc1ccnc(Nc2nc3ccccc3s2)n1,–,1410 nM (active)
CC(C)CC(=O)NC(=S)NCc1ccccc1,-0.334,–
C=C(C)CNc1cc(S(=O)(=O)N2CCOCC2)ccc1Oc1ccccc1,-9.64,–
O=C(O)c1cccc(S(=O)(=O)N2CC=C(c3ccccc3)CC2)c1,0.495,–
Cc1ccccc1CSCC(=O)NC(=O)NC(C)(C)C,7.27,–
Cc1ccc(OCC(=O)Nc2ccccc2C(=O)NC2CC2)cc1,-0.812,–
O=C(O)/C=C/c1ccc2c(c1)OCCO2,0.952,–
CC(C)CNS(=O)(=O)c1ccc(C(=O)Nc2ccc3c(c2)OCO3)cc1,-4.4,–
CCn1c(SCC(=O)Nc2ccc3c(c2)OCCO3)nnc1-c1ccncc1,-6.01,–
COC(=O)c1cn(CC(=O)NCc2cccs2)c2ccccc12,–,3550 nM (active)
O=C(Nc1cccc([N+](=O)[O-])c1)c1ccc2c(c1)OCO2,25.9,–
Cn1c(N)c(C(=O)COC(=O)/C=C/c2cccc(C(F)(F)F)c2)c(=O)n(C)c1=O,-0.132,–
O=C(Nc1cccc(Cl)c1N1CCOCC1)c1ccc2c(c1)OCCO2,-2.62,–
O=C(CSc1nnc(-c2ccco2)n1-c1ccccc1)NCCc1ccccc1,0.672,–
Clc1ccc2nc(CSc3ccccc3)cn2c1,–,316 nM (active)
COc1cccc(C(=O)OCC(=O)c2[nH]c(C)c(C(C)=O)c2C)c1,-7.27,–
Nc1ccc(-n2nncc2-c2ccco2)cc1,-10.6,–
CC(Sc1nnc(-c2cccs2)n1C1CC1)C(=O)NCC1CCCO1 (stereo not drawn),-8.6,–
COc1cccc(C(=O)Nc2cccnc2)c1OC,-3.29,–
COc1cccc(C(=O)Nc2ccc(N3CCCC3)cc2)c1,–,1120 nM (active)

Compound,"activation, negative = inhibition [%]",Potency
CCCCCN1CC(O)=C(c2nc(-c3ccc(Cl)cc3)cs2)C1=N,-1.52,–
O=C(CN1CCCSc2ccccc21)N1CCN(S(=O)(=O)c2ccccc2)CC1,-0.455,–
CCCNC(=O)c1c(Cl)cnn1-c1ccc(C)cc1,–,2510 nM (active)
O=C(NCCc1nnc2ccc(SCC(=O)N3CCOCC3)nn12)c1ccccc1,-2.16,–
COc1ccc(C2=Nc3cc(C)ccc3OC2)cc1,–,562 nM (active)
COc1ccc2sc(-c3ccc(N(C)C)cc3)c(C#CCO)c2c1,-2.43,–
Nc1cccc(CCc2nc3ccccc3[nH]2)c1,3.01,–
Cc1ccc(S(=O)(=O)CC(=O)Nc2nnc(C)s2)cc1,-2.65,–
COc1ccc(C(=O)NCc2nnc(SCCOc3ccccc3)n2C)cc1,-2.55,–
CC(=O)c1sc(NC(=O)CCCOc2ccccc2C)nc1C,-4.39,–
C=CCn1c(=NC(=O)c2ccc(S(=O)(=O)N3CCCC3)cc2)sc2cc(NC(C)=O)ccc21,-11.8,–
CCOc1ccc(NS(=O)(=O)c2ccc(Cl)c(C(=O)N(C)Cc3cccnc3)c2)cc1,-4.89,–
Clc1ccc(-c2ncc3ccccn23)c(Cl)c1,-3.01,–
O=C(CSc1nnc(N2CCOCC2)n1-c1cccc(F)c1)N1CCN(c2ccccn2)CC1,-1.86,–
Brc1ccccc1/C=N/Nc1nc2ccccc2o1,–,2820 nM (active)
COC(=O)c1cccc(NC(=O)c2cccc(N3C(=O)CCC3=O)c2)c1,-2.95,–
CSc1ccccc1C(=O)OCC(=O)N1CCN(C(C)=O)CC1,10.5,–
CC(OC(=O)c1cc2ccccc2o1)C(=O)Nc1ccc(N2CCOCC2)cc1 (stereo not drawn),4.05,–
COc1cc(C(=O)NCC2(c3ccccc3)CCCC2)ccc1OC(C)C,-3.81,–
O=C(COC(=O)CNC(=O)c1ccccc1F)NCC(F)(F)F,-1.45,–
O=C(Nc1ccccc1N1CCOCC1)c1csc2c1CCCC2,3.79,–
O=S(=O)(NC1CC1)c1ccc(Cl)cc1,1.98,–
CN(C)S(=O)(=O)c1cccc(NC(=O)COc2ccc3ccccc3c2)c1,-0.974,–
O=C(Nc1cccc(C(=O)NC2CC2)c1)c1ccc(F)c(S(=O)(=O)N2CCOCC2)c1,1.23,–
O=[N+]([O-])c1cccc(/C=N/Nc2ncc(Br)cn2)c1,–,2820 nM (active)
O=[N+]([O-])c1ccccc1SNc1ccccn1,-3.18,–
